The full list was thinned out, with hits kept by preference.
GALR2 agonist: GALR2 (human) receptor agonism; GALR2-expressing cells, agonist activation read-out; activation, % (concentration not given with the values); 0.48% of 140,000 active; AID 803; in the data active = activation above about 5%, passing the limit was not always enough
Target sequence (O43603 whole entry, looked up): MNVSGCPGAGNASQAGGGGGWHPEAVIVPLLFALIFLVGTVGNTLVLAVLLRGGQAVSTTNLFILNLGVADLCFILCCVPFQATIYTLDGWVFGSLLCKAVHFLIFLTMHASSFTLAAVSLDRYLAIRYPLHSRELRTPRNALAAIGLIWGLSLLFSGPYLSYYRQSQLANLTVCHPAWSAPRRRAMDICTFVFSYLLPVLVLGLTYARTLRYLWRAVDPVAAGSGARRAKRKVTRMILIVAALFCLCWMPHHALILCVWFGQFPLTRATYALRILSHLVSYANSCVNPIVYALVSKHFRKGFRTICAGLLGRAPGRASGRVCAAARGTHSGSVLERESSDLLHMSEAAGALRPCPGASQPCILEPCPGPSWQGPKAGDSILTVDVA
PostGolgi yeast: growth inhibition of a yeast mutant, post-Golgi transport screen; 0.9% of 98,000 active; post-Golgi transport phenotypic cell assay; inhibition, % at 10 µM;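 note: yeast cells grown in 1536-well plates; yeast grown about 18 h at 30C before absorbance read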
S1P2 antag: S1P2 (human) receptor antagonism; O95136; cell-based S1P2 antagonist assay, inhibition at 5 uM; inhibition, % at 5 µM; 0.21% of 97,000 active; in the data active = inhibition above about 45%;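 note: CRE beta-lactamase reporter cells expressing human S1P2 stimulated with S1P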
S1P2 ag: activates the human S1P2 receptor; O95136; S1P2-expressing cell line, agonist reporter read-out; activation, % at 4.5 µM; 0.46% of 97,000 active; AID 729; in the data active = activation above about 16%
GALR2 blocker: blocks the human galanin receptor 2 | GALR2-expressing cells, antagonist mode | inhibition, % at 4 µM | 0.39% of 140,000 active; in the data active = inhibition above about 27%;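 note: cells stimulated with galanin 1-16 at roughly its EC80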
PostGolgi ctrl: inhibits growth of the yeast control strain; efflux-deficient yeast background strain, growth absorbance A615, 16 h; inhibition, % at 10 µM; 5% of 98,000 active; AID 738
A number is an active result. Cut-off read from the data, not from the text of the source, unless noted: active = inhibition above about 30%; inactive = the rest.

Screening N#CCSc1nnc(COc2cccc3ccccc23)n1-c1ccccc1 returned GALR2 agonist inactive, PostGolgi yeast inactive, S1P2 antag inactive, S1P2 ag inactive, GALR2 blocker inactive and PostGolgi ctrl 31.3.
Screening CCN(CC)C(=O)C(Sc1ccccc1)c1ccccc1 (configuration not stated) returned GALR2 agonist inactive, PostGolgi yeast inactive, S1P2 antag inactive, S1P2 ag inactive, GALR2 blocker inactive and PostGolgi ctrl inactive.
Screening CC(CCc1ccccc1)NC(=O)CN1CCN(Cc2ccccc2)C1=O (configuration not stated) returned GALR2 agonist inactive, PostGolgi yeast inactive, S1P2 antag inactive, S1P2 ag inactive, GALR2 blocker inactive and PostGolgi ctrl 33.
For O=C(Cn1nnc(-c2ccc(S(=O)(=O)N3CCCC3)cc2)n1)NCC1CCCO1 (configuration not stated) the results were GALR2 agonist inactive, PostGolgi yeast 34, S1P2 antag inactive, S1P2 ag inactive, GALR2 blocker inactive and PostGolgi ctrl inactive.
For O=c1c2cn[nH]c2[nH]c(=S)n1-c1cccc(Cl)c1 the results were GALR2 agonist inactive and GALR2 blocker inactive.
CCCCOc1ccc(CNC(=S)N/N=C/c2ccc(OC)c(OC)c2)cc1 was read as GALR2 agonist inactive, PostGolgi yeast inactive, S1P2 antag inactive, S1P2 ag inactive, GALR2 blocker inactive and PostGolgi ctrl 33.
O=C(CSc1nc(-c2cccs2)cc(C(F)(F)F)n1)NCc1ccccc1 was read as GALR2 agonist inactive, PostGolgi yeast inactive, S1P2 antag inactive, S1P2 ag inactive, GALR2 blocker inactive and PostGolgi ctrl 30.
Screening C=C(C)Cn1c(CCNC(=O)C(C)C)nc2ccccc21 returned GALR2 agonist inactive, PostGolgi yeast inactive, S1P2 antag inactive, S1P2 ag inactive, GALR2 blocker inactive and PostGolgi ctrl 41.
CCOc1cccc(-c2nn3c(-c4ccco4)nnc3s2)c1 was read as GALR2 agonist inactive, PostGolgi yeast inactive, S1P2 antag inactive, S1P2 ag inactive, GALR2 blocker inactive and PostGolgi ctrl 42.6.
S=c1[nH]nc(CSc2nc3ccccc3s2)n1Cc1ccccc1 was read as GALR2 agonist inactive, PostGolgi yeast inactive, S1P2 antag inactive, S1P2 ag inactive, GALR2 blocker inactive and PostGolgi ctrl 34.
`O=C(COC(=O)c1ccc(Sc2ccccc2)c([N+](=O)[O-])c1)NC1CCCc2ccccc21` (configuration not stated) gave GALR2 agonist inactive, PostGolgi yeast inactive, S1P2 antag inactive, S1P2 ag inactive, GALR2 blocker inactive and PostGolgi ctrl inactive.
Screening Oc1[nH]c(=S)sc1/C=C1\C(c2ccccc2)=Nc2ccccc21 returned GALR2 agonist inactive and GALR2 blocker inactive.
COc1ccc(C2Nc3ccccc3C(=O)N2c2ccc(F)cc2)cc1CSc1ccccn1 (configuration not stated) was read as GALR2 agonist 6.4 and GALR2 blocker inactive.
Screening CCCCOC(=O)c1ccc(NC(=O)Nc2ccc(OC)c(OC)c2)cc1 returned GALR2 agonist inactive, PostGolgi yeast inactive, S1P2 antag inactive, S1P2 ag inactive, GALR2 blocker inactive and PostGolgi ctrl inactive.
Screening CCCSC1=C(C#N)C(c2ccc(Cl)cc2Cl)CC(=O)N1 (configuration not stated) returned GALR2 agonist inactive, PostGolgi yeast inactive, S1P2 antag inactive, S1P2 ag inactive, GALR2 blocker inactive and PostGolgi ctrl 36.7.
C=CCSc1nnc(-c2nnc(SCC=C)n2-c2ccccc2)n1-c1ccccc1 was read as GALR2 agonist inactive, PostGolgi yeast inactive, S1P2 antag inactive, S1P2 ag inactive, GALR2 blocker inactive and PostGolgi ctrl 33.
Screening O=S(=O)(c1ccc(Cl)cc1)N1CCN(C2CCN(Cc3ccccc3)CC2)CC1 returned GALR2 agonist inactive, PostGolgi yeast 89.9, S1P2 antag inactive, S1P2 ag inactive, GALR2 blocker inactive and PostGolgi ctrl inactive.
Screening COc1cccc(-c2nnc3sc(-c4ccc(C)cc4)nn23)c1 returned GALR2 agonist inactive, PostGolgi yeast inactive, S1P2 antag inactive, S1P2 ag inactive, GALR2 blocker inactive and PostGolgi ctrl inactive.
`COCc1cc(Sc2cccc(Cl)c2Cl)nc(-c2ccccc2)n1` gave GALR2 agonist inactive, PostGolgi yeast inactive, S1P2 antag inactive, S1P2 ag inactive, GALR2 blocker inactive and PostGolgi ctrl inactive.
Screening CN(C)c1oc(-c2ccccc2Cl)nc1C#N returned GALR2 agonist inactive, PostGolgi yeast inactive, S1P2 antag inactive, S1P2 ag inactive, GALR2 blocker inactive and PostGolgi ctrl inactive.
`Cc1cc(C)c(COc2ccc(/C=N/n3c(C)n[nH]c3=S)cc2)c(C)c1` gave GALR2 agonist inactive and GALR2 blocker inactive.
Clc1ccc(-n2c(SCc3nc4ccccc4[nH]3)nnc2-c2ccncc2)cc1 was read as GALR2 agonist inactive, PostGolgi yeast inactive, S1P2 antag inactive, S1P2 ag inactive, GALR2 blocker inactive and PostGolgi ctrl inactive.
Screening O=S(=O)(c1ccc(OCC(O)CN2CCN(c3ccccc3)CC2)cc1)N1CCOCC1 (configuration not stated) returned GALR2 agonist inactive, PostGolgi yeast inactive, S1P2 antag inactive, S1P2 ag inactive, GALR2 blocker inactive and PostGolgi ctrl inactive.
Screening COc1ccc(NC(=O)COc2ccc(C(=O)NC3CCCc4ccccc43)cc2OC)cc1 (configuration not stated) returned GALR2 agonist inactive and GALR2 blocker inactive.
CC(C)(C)C(=O)O/N=C1/C(=O)N(c2ccccc2)c2ccccc21 was read as GALR2 agonist inactive, PostGolgi yeast inactive, S1P2 antag inactive, S1P2 ag inactive, GALR2 blocker inactive and PostGolgi ctrl 39.7.
O=C(COc1ccccc1Br)NCc1ccccn1 was read as GALR2 agonist inactive, PostGolgi yeast inactive, S1P2 antag inactive, S1P2 ag inactive, GALR2 blocker inactive and PostGolgi ctrl 32.3.
`CCOc1cc(CNC2CCCC2)cc(Cl)c1OCc1ccc(F)cc1` gave GALR2 agonist inactive, PostGolgi yeast inactive, S1P2 antag inactive, S1P2 ag inactive, GALR2 blocker inactive and PostGolgi ctrl inactive.
Screening CC1(C)OC(=O)C(=NNc2ccc(Br)cc2)C(=O)O1 returned GALR2 agonist inactive and GALR2 blocker inactive.
For CCOC(=O)N1CCC(NC(=O)CNS(=O)(=O)c2ccc(Br)s2)CC1 the results were GALR2 agonist inactive, PostGolgi yeast inactive, S1P2 antag inactive, S1P2 ag inactive, GALR2 blocker inactive and PostGolgi ctrl inactive.
`O=c1nc(NC2CCCC2)ccn1Cc1cccc(Br)c1` gave GALR2 agonist inactive, PostGolgi yeast inactive, S1P2 antag inactive, S1P2 ag inactive, GALR2 blocker inactive and PostGolgi ctrl 49.8.
Cc1ccc(CSc2nc3ccccc3cc2C=O)cc1 was read as GALR2 agonist inactive, PostGolgi yeast 74.6, S1P2 antag inactive, S1P2 ag inactive, GALR2 blocker inactive and PostGolgi ctrl 38.5.
`Cc1scc(C(=O)Nn2cnnc2)c1-c1ccccc1` gave GALR2 agonist inactive, PostGolgi yeast inactive, S1P2 antag inactive, S1P2 ag inactive, GALR2 blocker inactive and PostGolgi ctrl 33.

Screening results (PubChem)
